Screens deposited in PubChem by National Center for Advancing Translational Sciences (NCATS).
Compounds with a hit are over-represented: about 19% of the library has one in this group of screens.
Shiga toxin inh = A qHTS for Small Molecule Inhibitors of Shiga Toxin; Vero cells, Shiga toxin protein synthesis inhibition reporter; inhibition, % at 38.7 µM; 290,000 tested, 9.2% active; AID 2315, 2010; in the data active = inhibition mostly above about 28%, no sharp cut-off; inactive = mostly below about 43%
Pf growth 96h = Primary qHTS for delayed death inhibitors of the malarial parasite plastid, 96 hour incubation; P. falciparum luciferase reporter growth, 96 h; Potency, µM (top dose mostly 28.7 µM), hits mostly inhibitors; 320,000 tested, 6.9% active
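Infected RBCs, 2% Hct / 0.05% parasitemia final; luciferase-reporter P. falciparum; cpd 96 h, 37 C, 5% CO2; luciferase detection reagent; luminescence.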
Pf growth 48h = Primary qHTS for delayed death inhibitors of the malarial parasite plastid, 48 hour incubation; P. falciparum luciferase growth in erythrocytes, 48 h; Potency, µM (series often up to 28.7 µM), usual class: inhibitors; 310,000 tested, 5.9% active; AID 504832, 2011
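Growth was read as firefly luciferase luminescence after a 48 h, 37 C, 5% CO2 exposure of compounds to reporter-bearing P. falciparum cultures (0.1% parasitemia, 2% hematocrit final) in Albumax-supplemented RPMI 1640.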
MARV entry inh = qHTS for inhibitors of binding or entry into cells for Marburg Virus | Marburg virus pseudotyped entry inhibition, cell reporter | Potency, µM (doses to about 37.8 µM), most hits filed as inhibitors | 300,000 tested, 1.8% active; calls by dose curve; tested in HEK293 cells
Lassa entry inh = qHTS for Inhibitors of binding or entry into cells for Lassa Virus. Potency, µM (top dose mostly 37.9 µM), hits mostly inhibitors. AID 540256, 2011. 300,000 tested, 1.2% active. Lassa virus pseudotype entry inhibition, cell reporter; calls by dose curve; tested in HEK293 cells; note: nearly all actives have a fitted effect of over 50% in size
CHX counter = Cycloheximide Counterscreen for Small Molecule Inhibitors of Shiga Toxin; cell reporter, cycloheximide protein synthesis inhibition counterscreen; max response, %; 300,000 tested, 12% active; AID 2314, 2010; in the data active = max response mostly above about 13%, no sharp cut-off; inactive = mostly below about 14%; note: read at 38.3 µM for the half of the compounds with a filed dose
Of the large screens only hits and unclear results are named; the others gave an inactive call. Unless noted, calls come from the whole dose curve; as a rule, active = well fitted inhibition curve with a large enough effect; inconclusive = small, poorly fitted or top-dose-only effect, or another doubt; inactive = no such curve, though single readings can be large or run the other way.

Cc1ccc(NC(=O)CC2SCCNC2=O)cc1Cl (centres undefined)	Shiga toxin inh 48, MARV entry inh inconclusive, CHX counter 23
O=C(c1ccccc1)N1CCN(c2ncnc3c2cnn3-c2ccccc2)CC1	Pf growth 48h inconclusive, MARV entry inh inconclusive
COc1ccc(NC(=O)c2ccccc2-c2ccccc2)cc1	MARV entry inh inconclusive
C(=C\c1ccccc1)/C=N/N1CCN(c2ccccn2)CC1	Shiga toxin inh 48.2, CHX counter 39.4
O=C(C1CCCN(S(=O)(=O)c2ccc(Br)cc2)C1)N1CCN(Cc2ccccc2)CC1 (centres undefined)	Pf growth 48h 6.6µM, MARV entry inh inconclusive, Lassa entry inh inconclusive
O=C(c1cc2cc(Br)ccc2[nH]1)N1CCc2ccccc21	Pf growth 96h 1.5µM, Pf growth 48h inconclusive, MARV entry inh inconclusive, CHX counter 19
Cc1oc(-c2ccc(Cl)cc2)nc1CS(=O)CC(=O)NC1CCCCCC1 (centres undefined)	Pf growth 96h 9.3µM
O=C1NC[C@H](c2ccccc2)N(CC2CCCCC2)C1=O	none (no result: MARV entry inh, Lassa entry inh)
COc1cc(-c2cc(OC)c3c(C)oc(C)c3c(=O)c2)ccc1OC(=O)c1ccccc1Cl	MARV entry inh inconclusive (no result: Shiga toxin inh, Pf growth 96h, Pf growth 48h, CHX counter)
CC1CCN(C(=O)CSc2nnc(-c3cccs3)o2)CC1	Shiga toxin inh 63, Pf growth 96h inconclusive, MARV entry inh inconclusive, CHX counter 45 (no result: Lassa entry inh)
O=C(CSc1nnc(Cc2cc(=O)[nH]c(=O)[nH]2)n1-c1ccc(F)cc1)N1CCCCC1	Pf growth 96h 7.4µM (no result: Pf growth 48h, MARV entry inh, Lassa entry inh)
O=S(=O)(NCCC1=CCCCC1)c1cccc2nsnc12	Pf growth 48h 3.7µM
COc1ccccc1OCC(=O)NNC(=O)Nc1ccc(Cl)cc1	MARV entry inh inconclusive, Lassa entry inh inconclusive
O=C(Nc1ccccn1)C1CCN(S(=O)(=O)c2cccs2)CC1	MARV entry inh inconclusive
CCOC(=O)C1=C(N)OC2=C(C(=O)CC(C)(C)C2)C1c1ccc(C)s1 (centres undefined)	Shiga toxin inh 89, CHX counter 26
COc1cc(N=c2ssnc2Cl)cc(OC)c1OC	none
c1ccc2c(c1)CCCN2Cc1nnc2n1CCCCC2	none
CC(C)(C)c1ccc(O)c(N=Cc2cc(Br)ccc2O)c1	Shiga toxin inh 31, Pf growth 48h 10µM, CHX counter 20 (no result: MARV entry inh, Lassa entry inh)
CCOC(=O)Cn1c(=O)c2c(nc3n2CCCCN3c2ccc(OCC)cc2)n(C)c1=O	none (no result: Shiga toxin inh, Pf growth 96h, Pf growth 48h, CHX counter)
Nc1ccc(Nc2ccccc2)c(Cl)c1	Shiga toxin inh 52.3, CHX counter 26.6 (no result: Pf growth 96h)
Cn1c(NC(=O)C[n+]2cc(-c3ccc(Cl)c(Cl)c3)n3c2CCC3)cc(=O)n(C)c1=O	Pf growth 96h 0.828µM, Pf growth 48h 1.31µM, MARV entry inh inconclusive
CCCNc1nc2c(c(=O)n(C)c(=O)n2C)n1CCCc1ccccc1	Pf growth 96h 1.47µM, Pf growth 48h inconclusive (no result: MARV entry inh, Lassa entry inh)
Cc1ccc(OCc2nc(C#N)c(N3CCN(Cc4ccccc4)CC3)o2)cc1	none
COc1ccc(NC(=O)c2ccc(S(=O)(=O)N3CCOCC3)cc2)c(OC)c1	Pf growth 96h 4.65µM
O=C1N/C(=N\N=C\c2cccs2)SC1Cc1ccc(Cl)cc1 (centres undefined)	Pf growth 96h 0.74µM, Pf growth 48h inconclusive, Lassa entry inh inconclusive
COCCNC(=O)c1ccc2c(c1)ncn2-c1ccc(F)c(F)c1	MARV entry inh inconclusive, CHX counter 17.2
O=C(O)c1cccc(NC(=O)c2ccc(COc3ccc(Cl)cc3)cc2)c1	none (no result: MARV entry inh, Lassa entry inh)
Cc1nnc(-c2ccc(N3CCOCC3)c([N+](=O)[O-])c2)o1	none (no result: Shiga toxin inh, MARV entry inh, Lassa entry inh, CHX counter)
CC(C)(C)c1nc(NC(=O)Nc2ccccc2)sc1Br	Shiga toxin inh 71, Pf growth 96h inconclusive, Pf growth 48h inconclusive, CHX counter 46 (no result: MARV entry inh, Lassa entry inh)
O=C(c1ccco1)N1CCN(Cc2cccc([N+](=O)[O-])c2)CC1	none (no result: MARV entry inh, Lassa entry inh)
S=C(Nc1ccc(Oc2ccccc2)cc1)NC1CCCC1	none
COc1ccccc1CCNC(=O)c1ccc(NC(=O)CC2SC(N3CCCCC3)=NC2=O)cc1 (centres undefined)	Pf growth 96h 10µM, Pf growth 48h 12µM (no result: Shiga toxin inh, MARV entry inh, Lassa entry inh, CHX counter)
CCOc1ccccc1OCC(=O)NN=C1CCCC(=O)C1	MARV entry inh inconclusive (no result: Shiga toxin inh, Pf growth 96h, Pf growth 48h, CHX counter)
